High-throughput results (PubChem)
VP16 counter: VP16 counterscreen qHTS for inhibitors of ROR gamma transcriptional activity; Potency, µM (top dose mostly 53.6 µM), for inactives: top-dose activity, negative = inhibition, usual class: inhibitors; Drosophila S2 Gal4-VP16 UAS-luciferase, luminescence, 20 h; hit rate 3.5% among 310,000; AID 2546, 2010;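 also: Gal4-VP16 expression switched on by copper sulfate through the metallothionein promoter; % is scaled to controls: 0 for no effect and ±100 for the full control effect; nearly all actives have a fitted effect of over 50% in size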
GLP1R ag: qHTS of GLP-1 Receptor Agonists; Glucagon-like peptide 1 receptor (Homo sapiens), P43220; HEK293 GLP-1R CRE-luciferase, luminescence, 4-6 h; cells express a hypersensitive GLP-1R form; Potency, µM (highest dose often 45.6 µM), for the others: at the highest dose activation, actives largely listed as activators; hit rate 0.007% among 380,000; also: % of control where 0% means no effect
Target sequence (P43220 whole entry, looked up): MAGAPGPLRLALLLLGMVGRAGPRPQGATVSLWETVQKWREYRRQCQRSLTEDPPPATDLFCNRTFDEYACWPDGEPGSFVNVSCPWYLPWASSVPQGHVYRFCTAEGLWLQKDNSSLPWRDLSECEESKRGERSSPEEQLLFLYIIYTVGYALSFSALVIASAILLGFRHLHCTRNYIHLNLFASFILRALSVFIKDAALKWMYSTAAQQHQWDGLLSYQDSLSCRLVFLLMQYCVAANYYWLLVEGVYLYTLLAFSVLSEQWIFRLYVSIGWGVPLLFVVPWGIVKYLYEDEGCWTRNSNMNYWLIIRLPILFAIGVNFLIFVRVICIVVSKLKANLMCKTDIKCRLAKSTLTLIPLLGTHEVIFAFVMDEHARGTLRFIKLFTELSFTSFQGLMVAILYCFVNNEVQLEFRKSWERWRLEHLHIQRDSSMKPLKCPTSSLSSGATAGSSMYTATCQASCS
RORg inh: qHTS for inhibitors of ROR gamma transcriptional activity; Potency, µM (highest dose often 53.6 µM), inactives show at the highest dose activity change, negative = inhibition, actives largely listed as inhibitors; AID 2551, 2010; Drosophila S2 Gal4-RORgamma UAS-luciferase reporter, 20 h; hit rate 5.4% among 310,000; Nuclear receptor ROR-gamma (Mus musculus), P51450; also: % is scaled to controls: 0 for no effect and ±100 for the full control effect; nearly all actives have a fitted effect of over 60% in size
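Luciferase reporter read in Schneider cells carrying Gal4-RORγ (mouse) and UAS-Photinus luciferase; cells given compound 1 h before 700 uM copper sulfate induction, then incubated 20 h at ambient temperature.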
GLP1R cytotox: qHTS of GLP-1 Receptor Inverse Agonists: Cytotox Screen | HEK293 cAMP-luciferase reporter cells, luminescence, 24 h | Potency, µM (titrated, usually from 38.3 µM), without a hit: at the top dose activity change, negative = inhibition, most hits filed as inhibitors | hit rate 0.13% among 410,000;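 also: loss of luciferase light is scored as toxicity; % is scaled to controls: 0 for no effect and ±100 for the full control effect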
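1536-well qHTS counterscreen of the MLSMR; 200 cells/uL, 12 h pre-incubation, 23 nL cpd, 24 h at 37 deg C 5% CO2, luciferase detection reagent, 12 min RT, luminescence. Inhibition = undesired.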
GLP-1R inv ag: qHTS of GLP-1 Receptor Inverse Agonists (Inhibition Mode). HEK293 GLP-1R CRE-luciferase, luminescence, 24 h; GLP-1R form is constitutively active. Potency, µM (top dose mostly 38.3 µM), inactives show at the top dose activity change, negative = inhibition, actives largely listed as inhibitors. hit rate 1.6% among 410,000; also: % is scaled to controls: 0 for no effect and ±100 for the full control effect; nearly all actives have a fitted effect of over 55% in size
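Readout was luciferase luminescence, measured 12 min after detection reagent at room temperature. Beforehand, GLP-1R reporter HEK293 cells had sat 12 h, then received compounds for 24 hr at 37 deg C.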
The depositor's hits bear a star; [ ] = remark or other dose. Hits are enriched below; roughly 5.9% of the tested compounds scored in any of these assays. Calls follow the shape of the dose curve; as a rule, active = well fitted curve in the direction sought with a large enough effect; inconclusive = small, poorly fitted or top-dose-only effect, or another doubt; inactive = no such curve, though single readings can be large; an effect the other way counts as inactive or inconclusive. Potency is read from the fitted curve at half-maximal effect.

O=C(CCN1CCCCC1)Nc1ccc(Br)cc1C(=O)c1ccccc1 was read as VP16 counter -1%, GLP1R ag 28%, RORg inh 8%, GLP1R cytotox -26% and GLP-1R inv ag inconclusive.
Cc1ccc(-c2csc(-c3c[nH]c4ccccc34)n2)c(C)c1 was read as VP16 counter -18%, GLP1R ag -20%, RORg inh 10%, GLP1R cytotox inconclusive and GLP-1R inv ag 10µM*.
`CC(C)C[C@H]1C(=O)N2CCCC2[C@]2(O)O[C@](NC(=O)[C@@H]3C=C4c5cccc6[nH]c(Br)c(c56)C[C@H]4N(C)C3)(C(C)C)C(=O)N12` (stereo partly specified) gave VP16 counter inconclusive, GLP1R ag -2% and RORg inh 26%[10 µM].
For O=C1C=C(N2CC2)c2ccccc2C1=O the results were GLP1R ag -6%, GLP1R cytotox -16% and GLP-1R inv ag -12%.
`COC(=O)C1=C(c2ccccc2OCc2ccccc2)C[C@@H]2CC[C@H]1N2C(=O)NCCc1ccc(F)cc1` gave GLP1R ag -2%, GLP1R cytotox -23% and GLP-1R inv ag 22µM*.
O=c1[nH]c(=S)[nH]c(O)c1N=Nc1cc2c(cc1[N+](=O)[O-])OCO2 was read as VP16 counter -3%, GLP1R ag 4%, RORg inh -39%, GLP1R cytotox -5% and GLP-1R inv ag -4%.
Screening CCCBr returned VP16 counter -1% and RORg inh 4%.
COc1ccc2c(c1)-c1c(ssc1=S)C(C)(C)N2S(=O)(=O)c1ccc(C)cc1 was read as VP16 counter -1%, GLP1R ag 0%, RORg inh 8.9µM*, GLP1R cytotox inconclusive and GLP-1R inv ag 2.8µM*.
Screening CC1=C(O)C(=O)C=C2C1=CC=C1C2(C)CCC2(C)C3CC(C)(C(=O)O)CCC3(C)CCC12C (stereo unspecified) returned GLP1R ag -14%, GLP1R cytotox inconclusive and GLP-1R inv ag inconclusive.
O=c1c2ccccc2[nH]c(=S)n1-c1ccc(Br)cc1 was read as VP16 counter 1.4µM*, GLP1R ag 4%, RORg inh 0.89µM*, GLP1R cytotox -1% and GLP-1R inv ag 5%.
For C[C@]12CCC(=O)C=C1CC[C@H]1C2CC[C@@]2(C)[C@@H]1CC[C@]2(C)O (stereo partly specified) the results were GLP1R ag 10%.
Screening CC(C)OC(=O)Nc1cccc(Cl)c1 returned VP16 counter 1% and RORg inh inconclusive.
`CN1C(CC(O)c2ccccc2)CCCC1CC(O)c1ccccc1` (stereo unspecified) gave GLP1R ag inconclusive, GLP1R cytotox -3% and GLP-1R inv ag -9%.
O=C(Nc1ccccc1Cl)c1ccccc1Oc1ccc(C(F)(F)F)cc1[N+](=O)[O-] was read as VP16 counter -9%, GLP1R ag -43%, RORg inh 23%, GLP1R cytotox inconclusive and GLP-1R inv ag 7.1µM*.
Screening O=C(Nc1ccccc1)NN(C(=O)CCl)c1ccccc1 returned VP16 counter inconclusive, GLP1R ag -3%, RORg inh inconclusive, GLP1R cytotox inconclusive and GLP-1R inv ag inconclusive.
`C[C@H]1O[C@@H](OC2CC[C@]3(C=O)[C@H]4CC[C@]5(C)[C@@H](C6=CC(=O)OC6)CC[C@]5(O)[C@@H]4CC[C@]3(O)C2)CC2OC(C)(C)OC21` (stereo partly specified) gave VP16 counter -1%, GLP1R ag -7%, RORg inh 16µM*, GLP1R cytotox inconclusive and GLP-1R inv ag inconclusive.
Screening COc1cc(-n2c(=S)[nH]c3ccccc3c2=O)c(Cl)cc1Cl returned VP16 counter 5.6µM*, GLP1R ag -39%, RORg inh 2.8µM*, GLP1R cytotox inconclusive and GLP-1R inv ag inconclusive.
For O=C1CN=C(c2ccccc2F)c2cc(Cl)ccc2N1 the results were VP16 counter -5%, GLP1R ag -4%, RORg inh -21%, GLP1R cytotox -6% and GLP-1R inv ag 5%.
Screening COc1ccc(S(=O)(=O)N(CC(=O)NCc2ccccc2OC)c2ccc(C)cc2)cc1 returned GLP1R cytotox -20% and GLP-1R inv ag 3.2µM*.
O=C(NC(c1ccc(F)cc1)c1ccc2ccccc2n1)C1CCN(CCOc2ccc(Cl)cc2)CC1 (stereo unspecified) was read as GLP1R ag -6%, GLP1R cytotox inconclusive and GLP-1R inv ag 6.3µM*.
CC/C(=C\C=C\[C@@H]1C=C[C@@H]2CCC[C@H]2[C@@H]1C(=O)c1ccc[nH]1)[C@@H]1O[C@@H]([C@@H](C)C(=O)O)CC[C@@H]1C was read as VP16 counter 10µM*, GLP1R ag -17%, RORg inh inconclusive, GLP1R cytotox inconclusive and GLP-1R inv ag 2.5µM*.
Screening Cc1cccc(/C=C(\c2nc3ccccc3[nH]2)S(=O)(=O)c2ccccc2)c1 returned VP16 counter -78%, GLP1R ag 0%, RORg inh inconclusive, GLP1R cytotox 8.9µM* and GLP-1R inv ag 5µM*.
COc1cccc(-n2c(=S)[nH]c3ccccc3c2=O)c1 was read as VP16 counter inconclusive, GLP1R ag 5%, RORg inh 4.5µM*, GLP1R cytotox -14% and GLP-1R inv ag 12%.
For S=C(NCCC(c1ccccc1)c1ccccc1)Nc1ccc(Cl)cc1 the results were VP16 counter inconclusive, GLP1R ag 1%, RORg inh 7.9µM*, GLP1R cytotox inconclusive and GLP-1R inv ag 0%.
Screening Cc1cc(C)cc(N2C(=O)NC(=O)/C(=C\C=C\c3ccco3)C2=O)c1 returned VP16 counter 10µM*, GLP1R ag -27%, RORg inh 3.2µM*, GLP1R cytotox -3% and GLP-1R inv ag inconclusive.
Screening O=c1[nH]c2ccccc2c(=O)n1-c1cccc(Cl)c1 returned VP16 counter -2%, GLP1R ag 0%, RORg inh -2%, GLP1R cytotox 15% and GLP-1R inv ag 8%.
COc1cc(/C=C2\C(=O)NC(=O)N(c3ccccc3)C2=O)cc(OC)c1OC was read as VP16 counter 7%, GLP1R ag -2%, RORg inh inconclusive, GLP1R cytotox -5% and GLP-1R inv ag 15%.
`CCOC(=O)C1=C(Cc2ccc(Cl)cc2)C(=O)c2ccccc2C1=O` gave VP16 counter inconclusive, GLP1R ag -11%, RORg inh 8.9µM*, GLP1R cytotox inconclusive and GLP-1R inv ag inconclusive.
